Assay [1] has as its system TYK2(JH1domain-catalytic).
The test system of assay [2] is TYK2(JH2domain-pseudokinase).
The test system of the next assay is T1, VEGFR2.
T1 construct: gene KDR

The Kd is a measure of binding affinity in units of concentration. The low end stands for tighter binding, the high end for weaker binding.
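Also: kd values determined as follow-up on hits from a single-replicate KINOMEscan panel screen.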

`CC(=O)c1c(C)c2cnc(Nc3ccc(N4CCNCC4)cn3)nc2n(C2CCCC2)c1=O` yielded a dissociation constant (Kd) in the assay on TTK of 0.0092 µM.

In the assay with TTK, `O=C1NC(=O)C(c2ccc(Cl)cc2)=C1Nc1ccc(O)cc1` [SB-340867] registered a Kd of 5.5 µM.

`Cn1cncc1C(=O)NC1CCN(c2ccnc(Nc3ccc(F)cc3)n2)C1` (stereo not drawn) [GSK1379717]: the dissociation constant (Kd) in the assay with TXK is greater than 10 µM.

For the molecule `COc1cccc(CNC(=O)NC2CCN(c3ccnc(Nc4ccc(F)cc4)n3)C2)c1` (stereo not drawn) [GSK1379723], the Kd in the assay on TXK was greater than 10 µM.

In assay [1], `Cn1cncc1-c1cc2c(Nc3ccc(OCc4ccccc4)cc3)ncnc2cn1` [GW281179] yielded a Kd greater than 10 µM.

Take `CN1c2ccc(-c3ccc(C(N)=O)cc3)cc2-c2[nH]ncc2S1(=O)=O`: in assay [2], the Kd turned out to be 0.93 µM.

Turning to `Cn1cnc2c(N)ncnc21` [SKF-97623], the dissociation constant Kd in the assay with VEGFR2 and with VRK2 was greater than 10 µM in each case.

Regarding `O=C1NC(=O)C(c2ccc(Cl)cc2)=C1Nc1cccc(Cl)c1` [SB-317651], the equilibrium dissociation constant (Kd) in the assay on VRK2 was greater than 10 µM.

As to `Cl.Cl.Cl.N#Cc1ccc(CCNc2nccc(-c3cccc(CN4CCNCC4)c3)n2)cc1` [GSK2137462], the Kd with WEE1 and in the assay on WNK4 was greater than 10 µM throughout.

In turn, `CNc1cc(-c2ccc3c(N)n[nH]c3c2)nc(N)n1` [GSK2224810] displayed a Kd in the assay on WNK4 greater than 10 µM.

The values above are taken from publication PMC5540273 (PLoS ONE, 2017).
